The structures appear in SMILES notation. Activity calls are given as the source filed them. Unless noted, the rule behind the calls is not given here.

The subject of experiment [1] is Wnt5a (protein binding on small-molecule microarray). Description: Wnt5a binders on small-molecule microarray, primary screen, biophysical, 635/667 nm fluorescence (AID 1142).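 Note: fluorescence read at 667 nm with signal to noise per printed feature.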 The settings on record: 635 nm fluorescence, higher = more signal.
A short description of experiment [2]: cell viability in Huh7 cells, primary screen, cytotoxicity control for HCV replication inhibitor project, CellTiter-Glo luminescence, basal, 48 h (AID 1143).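 Note: Huh7 hepatoma cells carrying a hepatitis C replication reporter with no stimulus; test concentration not given here.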 The note with it: Huh7 HCV replicon, higher = more signal, called active from +8 up or from −8 down.
The nature of experiment [3]: P. aeruginosa biofilm formation inhibitors, primary screen, PAO1 strain, BacTiter-Glo luminescence, LB-PBS (AID 1144). The settings on record: 12 h, higher = more signal.
Experiment [4] is described as follows: CREB reporter modulators without forskolin, primary screen, cell-based, PC12, CRE-LacZ reporter, unstimulated (AID 1145). The settings on record: no forskolin, luminescence, 4.5 h, higher = more signal, called active from +8 up or from −8 down.
Experiment [5] is described as follows: CREB reporter modulators under forskolin, primary screen, cell-based, PC12, CRE-LacZ reporter, forskolin-stimulated (AID 1146).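 Note: PC12 cells with 6xCRE LacZ reporter stimulated by forskolin 10 µM; beta-galactosidase reporter signal reflecting CREB driven transcription.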 The settings on record: luminescence, 4.5 h, higher = more signal, called active from +8 up or from −8 down.
For experiment [6], the target named is Streptavidin (Streptomyces avidinii) (UniProt P22629). Description: streptavidin binders on small-molecule microarray, primary screen, artefact control for SMM compound annotation, biophysical, 635/667 nm fluorescence (AID 1147).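 Note: signal reflects streptavidin binding to arrayed compounds as a control protein.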 The note with it: streptavidin binding, higher = more signal.
Experiment [7] can be described thus: small-molecule binders of probe aInhba, primary screen, biochemical, small-molecule microarray, 635/667 nm fluorescence (AID 1148).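 Note: score merges 667nm spot fluorescence with signal-to-noise for antibody binding to printed compounds.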 The settings on record: higher = more signal.
Experiment [8] addresses Torsin-1A (Homo sapiens) (UniProt O14656). Nature of the experiment: torsin A binders from cell lysate, primary screen, small-molecule microarray, wild-type, 635/667 nm (AID 1149). The note with it: COS7 hTOR1A-WT lysate, 635 nm fluorescence, higher = more signal.
The target is the same in experiment [9]. Nature of the experiment: small-molecule binders of mutant TOR1A in lysate, primary screen, cell lysate, small-molecule microarray, COS7 lysate, 635/667 nm fluorescence (AID 1150).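 Note: score pools 667 nm emission and signal to noise measuring lysate protein binding.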 The note with it: COS7 hTOR1A mutant lysate, 635 nm fluorescence, higher = more signal.
Experiment [10] deals with Sonic hedgehog protein (Shh). Nature of the experiment: small-molecule binders of Shh protein, primary screen, biochemical, small-molecule microarray, 635/667 nm fluorescence (AID 1151).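 Note: Shh protein binding to compounds spotted on small-molecule microarray slides; score combines spot fluorescence intensity with signal-to-noise across triplicate slides.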 The settings on record: small-molecule microarray binding, 635 nm fluorescence; higher = more signal.
Experiment [11] is described as follows: E. coli DRC41 culture turbidity changes, primary screen, E. coli filamentation inducer project, strain DRC41, OD650, 48 h (AID 1152).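 Note: E. coli MC1000 strain DRC41 lacking acrAB efflux pump and sulA.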 The settings on record: E. coli DRC41 (acrAB sulA), higher = more signal, called active from +8 up or from −8 down.
Experiment [12] can be described thus: small-molecule binders of probe aLefty1, primary screen, biochemical, small-molecule microarray, 635/667 nm fluorescence (AID 1153).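 Note: score merges spot fluorescence with signal-to-noise ratio from the scanned slide images.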 The settings on record: higher = more signal.
Experiment [13] can be described thus: PSAC antagonists in infected red cells, primary screen, cell-based, P. falciparum Indochina, OD700, 1 h (AID 1154). The settings on record: P. falciparum Indochina infected RBC osmotic lysis, higher = more signal, called active from +8 up or from −8 down.
Experiment [14] can be described thus: PSAC antagonists in infected red cells, primary screen, cell-based, P. falciparum Indochina, OD700, 2 h (AID 1155).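 Note: lysis reports solute entry through the parasite surface anion channel PSAC; channel blockers reduce lysis of infected cells.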 The settings on record: P. falciparum Indochina infected erythrocytes, osmotic lysis OD700; higher = more signal, called active from +8 up or from −8 down.
A short description of experiment [15]: osmotic lysis modulators in infected erythrocytes, primary screen, PSAC antagonist project, cell-based, P. falciparum Indochina, OD700, 3 h (AID 1156). The settings on record: higher = more signal, called active from +8 up or from −8 down.
Experiment [16] is described as follows: PSAC antagonists in infected red cells, primary screen, cell-based, P. falciparum Indochina, OD700, 18 h (AID 1157). The settings on record: P. falciparum Indochina infected erythrocytes, osmotic lysis OD700, 18 h; higher = more signal, called active from +8 up or from −8 down.
The nature of experiment [17]: modulators of S6 phosphorylation in cells, primary screen, cell-based, A549, cytoblot, luminescence, serum-stimulated (AID 1158).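 Note: serum-stimulated A549 lung adenocarcinoma cells; signal is phosphorylated S6 detected by cytoblot immunostaining with HRP secondary.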 The note with it: A549 phospho-S6 cytoblot, 5 h, higher = more signal.
In experiment [18] the target is NADPH oxidase 2 (Homo sapiens) (UniProt P04839). Description: NOX2-dependent H2O2 signal modulators, primary screen, NOX inhibitor project, cell-based, HEK293-NOX2, PMA-stimulated, Amplex Red fluorescence (AID 1159). Note: test concentration not given here. The settings on record: 45 min, higher = more signal, called active from +8 up or from −8 down.
Experiment [19] addresses NADPH oxidase 4 (Homo sapiens) (UniProt Q9NPH5). Nature of the experiment: NOX4-dependent H2O2 signal modulators, primary screen, NOX inhibitor project, cell-based, HEK293-NOX4, tetracycline-induced, Amplex Red fluorescence (AID 1160). The note with it: 45 min, higher = more signal, called active from +8 up or from −8 down.
The target in experiment [20] is NADPH oxidase 5 (Homo sapiens) (UniProt Q96PH1). Description: NOX5-dependent H2O2 signal modulators, primary screen, NOX inhibitor project, cell-based, HEK293-NOX5, Amplex Red fluorescence (AID 1161). The note with it: HEK293-NOX5, ionomycin, 45 min, higher = more signal.
Sequence of NADPH oxidase 5 (Homo sapiens) (Q96PH1 whole entry, looked up): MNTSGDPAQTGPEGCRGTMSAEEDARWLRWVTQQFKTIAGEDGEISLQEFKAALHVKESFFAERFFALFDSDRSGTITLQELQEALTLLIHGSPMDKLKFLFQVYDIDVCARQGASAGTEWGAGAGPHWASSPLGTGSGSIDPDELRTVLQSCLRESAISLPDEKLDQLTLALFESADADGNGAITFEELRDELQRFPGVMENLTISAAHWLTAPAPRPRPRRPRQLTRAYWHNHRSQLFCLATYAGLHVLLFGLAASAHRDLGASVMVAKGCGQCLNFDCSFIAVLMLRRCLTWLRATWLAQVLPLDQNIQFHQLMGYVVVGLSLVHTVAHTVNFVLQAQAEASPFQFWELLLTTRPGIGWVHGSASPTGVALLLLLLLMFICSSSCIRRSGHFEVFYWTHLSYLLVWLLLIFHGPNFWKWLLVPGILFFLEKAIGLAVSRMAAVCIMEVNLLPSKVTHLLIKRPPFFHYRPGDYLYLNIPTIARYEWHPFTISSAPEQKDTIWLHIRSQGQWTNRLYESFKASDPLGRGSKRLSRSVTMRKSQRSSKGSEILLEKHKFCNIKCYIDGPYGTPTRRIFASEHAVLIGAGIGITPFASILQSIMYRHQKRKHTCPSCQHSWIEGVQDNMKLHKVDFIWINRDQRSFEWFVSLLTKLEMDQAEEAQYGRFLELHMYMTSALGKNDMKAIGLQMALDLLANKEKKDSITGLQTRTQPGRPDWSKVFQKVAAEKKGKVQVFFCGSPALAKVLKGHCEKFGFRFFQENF

Sequence of NADPH oxidase 2 (Homo sapiens) (P04839 whole entry, looked up): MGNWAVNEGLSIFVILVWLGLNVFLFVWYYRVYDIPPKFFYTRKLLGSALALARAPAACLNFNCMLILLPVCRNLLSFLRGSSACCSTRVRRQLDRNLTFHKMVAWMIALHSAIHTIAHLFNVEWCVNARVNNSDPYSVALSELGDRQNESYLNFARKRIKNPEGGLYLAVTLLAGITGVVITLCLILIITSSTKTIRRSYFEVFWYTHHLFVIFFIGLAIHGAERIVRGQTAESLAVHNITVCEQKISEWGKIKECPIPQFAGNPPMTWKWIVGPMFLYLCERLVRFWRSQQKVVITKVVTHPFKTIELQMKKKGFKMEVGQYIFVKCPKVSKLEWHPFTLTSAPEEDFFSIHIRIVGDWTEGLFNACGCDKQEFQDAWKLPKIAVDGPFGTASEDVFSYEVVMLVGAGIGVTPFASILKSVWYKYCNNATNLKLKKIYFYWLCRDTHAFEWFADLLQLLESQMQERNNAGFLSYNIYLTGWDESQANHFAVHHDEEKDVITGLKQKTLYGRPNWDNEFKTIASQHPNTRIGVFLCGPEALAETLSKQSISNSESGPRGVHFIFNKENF
Sequence of Torsin-1A (Homo sapiens) (O14656 whole entry, looked up): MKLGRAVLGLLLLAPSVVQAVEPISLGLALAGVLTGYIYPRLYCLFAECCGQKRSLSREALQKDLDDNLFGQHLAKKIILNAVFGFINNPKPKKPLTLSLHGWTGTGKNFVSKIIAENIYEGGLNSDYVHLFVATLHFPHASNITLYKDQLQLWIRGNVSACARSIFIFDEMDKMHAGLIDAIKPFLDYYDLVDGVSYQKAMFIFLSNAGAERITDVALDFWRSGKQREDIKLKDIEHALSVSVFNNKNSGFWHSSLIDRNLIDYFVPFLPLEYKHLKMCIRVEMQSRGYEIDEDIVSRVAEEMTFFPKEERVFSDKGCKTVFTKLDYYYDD
Sequence of NADPH oxidase 4 (Homo sapiens) (Q9NPH5 whole entry, looked up): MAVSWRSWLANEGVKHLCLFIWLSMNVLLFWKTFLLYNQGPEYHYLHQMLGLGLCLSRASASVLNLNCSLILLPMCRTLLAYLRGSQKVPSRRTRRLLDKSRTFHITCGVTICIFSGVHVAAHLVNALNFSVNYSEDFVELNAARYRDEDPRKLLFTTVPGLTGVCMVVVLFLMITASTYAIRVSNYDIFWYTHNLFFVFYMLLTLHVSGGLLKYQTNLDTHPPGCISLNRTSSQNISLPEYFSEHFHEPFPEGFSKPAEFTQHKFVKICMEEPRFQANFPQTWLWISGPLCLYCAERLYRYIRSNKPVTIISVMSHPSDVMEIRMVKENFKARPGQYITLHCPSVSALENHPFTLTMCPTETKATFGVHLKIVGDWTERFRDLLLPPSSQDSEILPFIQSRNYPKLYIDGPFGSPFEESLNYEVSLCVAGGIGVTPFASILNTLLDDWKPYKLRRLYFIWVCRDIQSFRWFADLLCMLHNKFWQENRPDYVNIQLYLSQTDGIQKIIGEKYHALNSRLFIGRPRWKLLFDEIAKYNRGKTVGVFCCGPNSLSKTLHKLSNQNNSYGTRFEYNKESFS
Sequence of Streptavidin (Streptomyces avidinii) (P22629 whole entry, looked up): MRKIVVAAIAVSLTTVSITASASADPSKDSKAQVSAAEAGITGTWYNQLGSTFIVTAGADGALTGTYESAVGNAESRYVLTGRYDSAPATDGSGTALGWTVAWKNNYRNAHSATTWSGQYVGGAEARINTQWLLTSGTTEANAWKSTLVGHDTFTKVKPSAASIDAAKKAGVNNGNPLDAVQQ

As to `CN(C)C(=O)[C@]1(Cc2ccccc2)N=C(c2ccc(OCCCO)cc2)O[C@@H]1c1ccccc1N=[N+]=[N-]`, the composite z-score amounted to 0.435 in experiment [1]; 1.06 in experiment [6]; 0.143 in experiment [7]; 0.37 in experiment [8]; 0.523 in experiment [9]; 0.0841 in experiment [10]. Also, in experiment [12], the composite z-score is 0.008. For the same compound, the z-score in [2] is -4.22 (inactive); in experiment [3] it was 0.54 (inactive); in experiment [4] it was -0.459 (inactive); in experiment [5] it was -1.58 (inactive); in [11] it was 0.554 (inactive); in experiment [13], 32.4 (active). In addition, the z-score in experiment [14] is 34.9 (active); in [15], 1.96 (inactive); in [16], 4.27 (inactive); in experiment [17] it was 0.0986; in experiment [18] it was -1.46 (inactive); in experiment [19] it was -0.242 (inactive). The compound further yielded a z-score in experiment [20] of -1.36.
With `COc1ccc([Si](C)(C)[C@@H]2[C@@H](CCn3cc(CCO)nn3)O[C@]3(C(=O)N(Cc4cccc(N5C(=O)c6cccc7cccc5c67)c4)c4ccccc43)[C@H]2C)cc1`, the composite z-score was 0.206 in experiment [1]; 0.942 in [6]; -0.0589 in [7]; 0.119 in experiment [8]; 0.141 in [9]; 2.08 in experiment [10]. In [12], this compound yielded a composite z-score of -0.0011. Also, the z-score in [2] is -7.96 (inactive); in [3] it was 0.000859 (inactive); in experiment [4] it was 2.93 (inactive); in [5], -1.45 (inactive); in experiment [11] it was 0.259 (inactive); in [13] it was 4.42 (inactive). Moreover, the z-score was 1.6 (inactive) in experiment [14]; 1.22 (inactive) in experiment [15]; -0.682 (inactive) in experiment [16]; 1.16 in experiment [17]; 1.58 (inactive) in experiment [18]; 1.76 (inactive) in [19]. This compound had a z-score in [20] of 1.3.
With `C=CCNC(=O)[C@H]1[C@@H]2C(=O)O[C@@H](c3ccccc3)[C@@H](c3ccccc3)N2[C@@H](c2ccc(O)cc2)[C@]12C(=O)Nc1ccc(C#CCCO)cc12`, the composite z-score in [1] is -0.169; in experiment [6] it was -0.374; in experiment [7], -0.152; in experiment [8] it was -0.944; in [9], -0.187; in experiment [10], 0.717. In experiment [12], this compound showed a composite z-score of 0.117. Besides, the z-score was 0.0368 (inactive) in experiment [2]; 0.722 (inactive) in experiment [3]; 0.452 (inactive) in experiment [4]; -0.67 (inactive) in experiment [5]; 0.605 (inactive) in experiment [11]; 5.56 (inactive) in experiment [13]. Further, the z-score in [14] was 0.608 (inactive); in experiment [15], -0.763 (inactive); in experiment [16], 0.443 (inactive); in experiment [17] it was -0.0803; in experiment [18] it was 0.67 (inactive); in experiment [19] it was -0.436 (inactive). The compound also had a z-score in experiment [20] of 0.603.
As to `C=CC[C@]12N=C(c3ccc(OCCCO)cc3)O[C@H]1c1ccccc1N(CCS(=O)(=O)c1ccccc1)C2=O`, the composite z-score in [1] is 0.382; in [6], 1.07; in experiment [7], -0.101; in experiment [8] it was 0.695; in experiment [9] it was 0.79; in [10] it was 1.39. Further, the composite z-score in experiment [12] is 0.204. Moreover, the z-score was -3.24 (inactive) in experiment [2]; -0.438 (inactive) in experiment [3]; -1.04 (inactive) in experiment [4]; -1.87 (inactive) in experiment [5]; -0.913 (inactive) in experiment [11]; 31.2 (active) in experiment [13]. The z-score was 28 (active) in experiment [14]; 2.35 (inactive) in [15]; 7.99 (inactive) in [16]; 0.852 in experiment [17]; -2.24 (inactive) in experiment [18]; 0.939 (inactive) in [19]. Further, the z-score in experiment [20] is -2.12.
As to `Cc1c(NC(=O)/C(C#N)=C/c2cccc([N+](=O)[O-])c2)c(=O)n(-c2ccccc2)n1C`, the composite z-score is 0.233 in [1]; 0.891 in experiment [6]; -0.0774 in experiment [7]; 0.659 in [8]; 1.12 in experiment [9]; 0.478 in experiment [10]. Further, the composite z-score in [12] is -0.173. Besides, the z-score was -3.67 (inactive) in [2]; -1.97 (inactive) in [3]; -0.554 (inactive) in experiment [4]; -1.47 (inactive) in [5]; 0.969 (inactive) in [11]; 0.468 (inactive) in experiment [13]. Besides, the z-score in experiment [14] was -0.376 (inactive); in experiment [15], -0.451 (inactive); in [16], -0.481 (inactive); in experiment [17], 2.39; in experiment [18] it was -1.36 (inactive); in experiment [19] it was -0.497 (inactive). Moreover, the z-score in experiment [20] stood at 0.864.
`COC(=O)c1c(CC[C@@H](CO)NC(=O)NCCc2c[nH]c3ccccc23)oc(C(=O)Cc2ccccc2)c1C(=O)OC`: the composite z-score in [1] was -0.229; in experiment [6], -0.322; in experiment [7], -0.188; in experiment [8], 0.207; in [9] it was 0.0487; in [10] it was 0.0213. The composite z-score in experiment [12] was -0.423. The z-score is -0.195 (inactive) in experiment [2]; 0.604 (inactive) in experiment [3]; 1.37 (inactive) in [4]; -0.713 (inactive) in [5]; 0.659 (inactive) in experiment [11]; 7.43 (inactive) in [13]. Also, the z-score in experiment [14] was -0.0918 (inactive); in experiment [15], -0.366 (inactive); in experiment [16], -1.01 (inactive); in experiment [17], 0.814; in experiment [18], -2.09 (inactive); in [19] it was -1.16 (inactive). This compound showed a z-score in experiment [20] of -0.595.
Regarding `Cc1ccc(S[C@]2(C(=O)O)CC(=O)N(Cc3ccccc3C(F)(F)F)[C@@H]2c2ccc(CO)cc2I)cc1`, the composite z-score was 0.192 in experiment [1]; -0.584 in experiment [6]; -0.193 in experiment [7]; -0.46 in experiment [8]; 1.98 in [9]; 0.0365 in experiment [10]. The same compound registered a composite z-score in [12] of 0.737. In addition, the z-score in [2] was -1.03 (inactive); in experiment [3] it was 0.586 (inactive); in [4], -0.619 (inactive); in experiment [5], 1.81 (inactive); in experiment [11], -1.17 (inactive); in [13], 6.52 (inactive). For the same compound, the z-score in [14] was 0.427 (inactive); in [15], 0.591 (inactive); in experiment [16] it was 0.402 (inactive); in [17], 0.0721; in [18], 1.63 (inactive); in experiment [19], -1.72 (inactive). Moreover, the z-score in [20] came out at 1.12.
Turning to `COC(=O)[C@@]1(Cc2ccccc2)[C@H]2c3cc(C(=O)N(C)C)n(Cc4ccc(OC)c(OC)c4)c3C[C@H]2CN1C(=O)c1ccccc1`, the composite z-score in [1] was 1.15; in experiment [6], 1.43; in [7], 0.498; in [8], 0.406; in experiment [9], 1.16; in experiment [10], -0.735. In experiment [12], this compound had a composite z-score of 0.211. Further, the z-score is -2.81 (inactive) in experiment [2]; 0.655 (inactive) in experiment [3]; 0.394 (inactive) in experiment [4]; 0.786 (inactive) in [5]; -1.95 (inactive) in experiment [11]; 3.81 (inactive) in [13]. Also, the z-score is 1.2 (inactive) in experiment [14]; 0.688 (inactive) in [15]; 1.11 (inactive) in experiment [16]; -0.399 in experiment [17]; -0.415 (inactive) in experiment [18]; -0.865 (inactive) in [19]. Also, the z-score in [20] was -0.0397.

Source of the values: PubChem BioAssay.
